{
  "source": "PubChem BioAssay (Tox21)",
  "note": "Results filed as inconclusive are left out. Where a call stands in place of a potency, no number is given. Active and inactive are the calls of the source. The call rests on the fitted dose curve; in most records, active means well fitted cell-killing curve with a large enough effect in the repeat runs; inconclusive means weak or mixed curves, or effect the other way; inactive means flat fitted curve, though single readings scatter. Potency means the concentration at half of the fitted maximal effect.",
  "data": [
    {"assay": "qHTS RealTime-Glo MT Cell Viability Assay in HEK293 cells - 16 hour (AID 1224872); further: nearly all actives have a fitted effect of over 50% in size", "conditions": "RealTime-Glo luminescence; series mostly up to 76.8 µM", "excerpt": "National Center for Advancing Translational Sciences [NCATS]\nNIH Chemical Genomics Center [NCGC]\nU.S. Environmental Protection Agency [EPA]\nNational Institutes of Environmental Health Sciences [NIEHS]\nNational Toxicology Program [NTP]\nU.S. Food and Drug Administration [FDA]\nMeasure of cell viability is critical in the cell-base assay. Analysis of cell viability is necessary for the characterization of cell responses to cytotoxic drugs and environmental stress. A RealTime-Glo MT Cell Viability Assay to monitor cell viability in real time of continues cell culture during 40 hours of compound treatment was used to screen Tox21 10K library compounds in Hek293 cells. The RealTime-Glo MT Cell Viability Assay is a nonlytic, homogeneous, bioluminescent method to measure cell viability in real time using a simple, plate-based method. The assay involves adding NanoLuc luciferase and a cell-permeant prosubstrate to cells in culture. Viable cells reduce the proprietary prosubstrate to generate a substrate for NanoLuc luciferase. This substrate diffuses from cells into the surrounding culture medium, where it is rapidly used by the NanoLuc Enzyme to produce a luminescent signal. The signal correlates with the number of viable cells, making the assay well suited for cytotoxicity studies.\nTox21 Assay Protocol Summary:\nThe mixture of Hek293 cell suspension and reagents were dispensed at 600cells/6 ul/well in 1536-well tissue culture treated black solid bottom plates using a Multidrop dispenser. After the assay plates were incubated at a 37 C/5% CO2 incubator for 5 hours, 23 nL of compounds dissolved in DMSO, positive and negative controls was transferred to the assay plate by a pintool work station. The plates were incubated at 37 C for 40 hours. The luminescence intensity were measured at 0h, 8h, 16h, 24h, 32h and 40h time points using ViewLux plate reader during compound treatment.", "values": [
      {"smiles": "Cc1cc2c(C(C)C)c(O)c(O)c(C=O)c2c(O)c1-c1c(C)cc2c(C(C)C)c(O)c(O)c(C=O)c2c1O", "Potency": "19 µM (active)"},
      {"smiles": "CCCCCCCCCCCC(=O)N(CC)CC", "Potency": "inactive"},
      {"smiles": "Cc1c(C)n(Cc2ccccc2)c2ccc(C(=O)OCCN(C)C)cc12", "Potency": "inactive"},
      {"smiles": "CN(C)CCOC(c1ccccc1)c1ccccc1", "note": "(tested in a mixture with another compound)", "Potency": "inactive"},
      {"smiles": "CCCCCCCCCCCCCc1ccccc1", "Potency": "inactive"},
      {"smiles": "C=CC(=O)OCCOCC(CC)(COCCOC(=O)C=C)COCCOC(=O)C=C", "Potency": "18.1 µM (active)"},
      {"smiles": "CCC(=O)OCCc1ccccc1", "Potency": "inactive"},
      {"smiles": "CCCCCCCC(=O)OCC", "Potency": "inactive"},
      {"smiles": "COc1cccc(OC)c1O", "Potency": "inactive"},
      {"smiles": "O=C1OC(=O)c2ccc3c4c(ccc1c24)C(=O)OC3=O", "Potency": "inactive"},
      {"smiles": "CC1(C)C(=O)N(Br)C(=O)N1Br", "Potency": "inactive"},
      {"smiles": "CCO[Si](C)(C)OCC", "Potency": "inactive"},
      {"smiles": "CCc1c(Br)c(Br)c(Br)c(Br)c1Br", "Potency": "inactive"},
      {"smiles": "CCCCCCC(C)OC(=O)COc1nc(F)c(Cl)c(N)c1Cl", "note": "(stereo not given)", "Potency": "inactive"},
      {"smiles": "O=C1c2c(O)ccc(O)c2C(=O)c2c(NCCNCCO)ccc(NCCNCCO)c21", "Potency": "0.848 µM (active)"},
      {"smiles": "CCc1cccc(CC)c1N(COC)C(=O)CS(=O)(=O)O", "Potency": "inactive"},
      {"smiles": "CC1=CP(=O)(c2ccccc2)CC1", "note": "(stereo not given)", "Potency": "inactive"},
      {"smiles": "OCCCc1cccnc1", "Potency": "inactive"},
      {"smiles": "Cc1cn[nH]c1", "Potency": "inactive"},
      {"smiles": "Cc1cccc(C)c1NC(=O)CN1CCN(CCCC(c2ccc(F)cc2)c2ccc(F)cc2)CC1", "Potency": "10.7 µM (active)"},
      {"smiles": "Clc1cc(Cl)c(-c2c(Cl)c(Cl)cc(Cl)c2Cl)cc1Cl", "Potency": "inactive"},
      {"smiles": "CCc1ccc(O)c(C(C)(C)C)c1", "Potency": "inactive"},
      {"smiles": "COc1ccc(C#N)cc1", "Potency": "inactive"},
      {"smiles": "Cc1c(C(=O)O)cccc1[N+](=O)[O-]", "Potency": "inactive"},
      {"smiles": "CC(C)(C)CC(C)(C)c1ccccc1O", "Potency": "39.1 µM (active)"},
      {"smiles": "CC(C)c1ccccc1N", "Potency": "inactive"},
      {"smiles": "CN(C)CCCN1c2ccccc2CCc2ccccc21", "Potency": "inactive"},
      {"smiles": "C=CC(=O)OCCN(CC)CC", "Potency": "inactive"},
      {"smiles": "CCCCOC(=O)C(C)CC", "note": "(stereo not given)", "Potency": "inactive"},
      {"smiles": "CC1CCCNC1", "note": "(stereo not given)", "Potency": "inactive"},
      {"smiles": "COc1ccc(-n2nc(CCC(=O)N(C)O)cc2-c2ccc(Cl)cc2)cc1", "Potency": "inactive"},
      {"smiles": "CC(=O)Nc1ccc(O)cc1", "Potency": "inactive"},
      {"smiles": "C/C=C/CO", "Potency": "inactive"},
      {"smiles": "CNC(=S)NN", "Potency": "inactive"},
      {"smiles": "C/C=C/C(=O)Oc1c(CCCCCC(C)C)cc([N+](=O)[O-])cc1[N+](=O)[O-]", "Potency": "19.5 µM (active)"},
      {"smiles": "CCc1cccc(C)c1", "Potency": "inactive"},
      {"smiles": "CC(C)=C1CC[C@@H](C)CC1=O", "Potency": "inactive"},
      {"smiles": "C=CC(=O)OCC(O)COc1ccccc1", "note": "(stereo not given)", "Potency": "inactive"},
      {"smiles": "Oc1c(Br)cc(Br)c2cccnc12", "Potency": "inactive"},
      {"smiles": "CCN(CC)CCOc1ccc(C(O)(Cc2ccc(Cl)cc2)c2ccc(C)cc2)cc1", "note": "(stereo not given)", "Potency": "21.3 µM (active)"}
    ]}
  ]
}
